# Results filed as inconclusive are left out. A call without a number means that no potency is given here. Activity calls are given as the source filed them. Unless noted, calls follow the shape of the dose curve; as a rule, active = well fitted curve in the direction sought with a large enough effect in the repeat runs; inconclusive = weak or mixed curves; inactive = no such curve, though single readings can be large; an effect the other way counts as inactive or inconclusive.
# Assays:
# [1] = qHTS assay for small molecule agonists of the p53 signaling pathway (AID 651631; calls by dose curve; also: nearly all actives have a fitted effect of over 15% in size)
# How it was run: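 HCT-116 cells carrying a stable p53 response element–beta-lactamase reporter were plated, rested 5 h at 37 °C, then exposed to compound in DMSO for 16 h at 37 °C; reporter activity was read as FRET substrate fluorescence after 2 h at room temperature.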
# [2] = qHTS assay for small molecules that induce genotoxicity in human embryonic kidney cells expressing luciferase-tagged ATAD5 (AID 651632); also: nearly all actives have a fitted effect of over 15% in size
# How it was run: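 Luminescence read-out: after 16 hr compound exposure at 37C, ATAD5-luciferase HEK293T cells received Amplite, 30 min RT, then CCD imaging. A rise in signal marks genotoxic stress.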
# [3] = qHTS assay for small molecule agonists of the p53 signaling pathway - cell viability (AID 651633; calls by dose curve; also: series mostly up to about 83 µM; nearly all actives have a fitted effect of over 30% in size)
# How it was run: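 p53RE-bla cells were treated with compound for 16 hours at 37 C. Cytotoxicity was then measured as CellTiter-Glo luminescence after 30 min at room temperature.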
# [4] = qHTS assay for small molecules that induce genotoxicity in human embryonic kidney cells expressing luciferase-tagged ATAD5 - cell viability (AID 651634; calls by dose curve; also: nearly all actives have a fitted effect of over 25% in size)
# How it was run: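 HEK293T ATAD5-luc cells, 2,000/well; compound 15.5 hr, 37C/5% CO2; CellTiter-Fluor 30 min, 37C; fluorescence read.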
# [5] = qHTS assay for small molecule disruptors of the mitochondrial membrane potential - cell viability (AID 720634; calls by dose curve;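 also: human HepG2 liver cancer cells; series mostly up to about 83 µM; nearly all actives have a fitted effect of over 20% in size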)
# How it was run: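 Luminescence from CellTiter-Glo (ATP content) gave viability in HepG2 cells, read in the same wells as the MMP dye assay after 1 hr compound exposure at 37 C.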
# [6] = qHTS assay for small molecule disruptors of the mitochondrial membrane potential (AID 720635); also: potency is read from the fitted curve at half-maximal effect
# How it was run: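 HepG2 cells exposed to compound 1 hr at 37C, then Mito-MPS dye 30 min. Ratio read of aggregate (540/590 nm) versus monomer (490/535 nm) fluorescence.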
# [7] = qHTS assay to test for compound auto fluorescence at 590 nm (red) in HepG2 cells (AID 720674)
# How it was run: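 Seeding: 2,000 HepG2 cells/well, MEM/10% FBS, overnight 37 C. Dosing: compound vs DMSO. Incubation: 1 hr, 37 C, 5% CO2. Read: fluorescence 540 ex/590 em, Rose Bengal sodium as red reference.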
# [8] = qHTS assay to test for compound auto fluorescence at 535 nm (green) in HepG2 cells (AID 720675)
# [9] = qHTS assay to test for compound auto fluorescence at 460 nm (blue) in HEK293 cells (AID 720678)
# How it was run: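 Cells were seeded and left to adhere for 4-5 hr at 37C. Compounds were then pin-transferred. After an overnight incubation at 37C under 5% CO2, intrinsic fluorescence at 405/460 nm was measured and referenced to triamterene.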
# [10] = qHTS assay to test for compound auto fluorescence at 590 nm (red) in HEK293 cells (AID 720679)
# How it was run: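 Each well held 2,000 HEK293 cells in medium containing 10% dialyzed FBS. Following 4-5 hr attachment at 37C, 23 nL test compound or DMSO was added; plates sat overnight, and red fluorescence (540/590nm) was recorded.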
Structure (SMILES),Potency [1],Potency [2],Potency [3],Potency [4],Potency [5],Potency [6],outcome [7],outcome [8],outcome [9],outcome [10]
Oc1cccc(Cl)c1,inactive,inactive,inactive,inactive,inactive,53.8 µM (active),inactive,inactive,inactive,inactive
Nc1cc(Cl)cc(C(=O)O)c1Cl,inactive,inactive,inactive,inactive,inactive,inactive,inactive,–,inactive,–
O=S(=O)(Cl)Cl,inactive,inactive,inactive,inactive,inactive,inactive,inactive,inactive,inactive,inactive
O=C(O)c1cc(Cl)ccc1Cl,inactive,inactive,inactive,inactive,inactive,inactive,inactive,inactive,–,inactive
CCCBr,inactive,inactive,inactive,inactive,inactive,inactive,inactive,–,inactive,inactive
CN(C)N,inactive,inactive,inactive,inactive,inactive,inactive,inactive,inactive,inactive,inactive
CCCCCCCCCCCCN(C)C,inactive,inactive,inactive,inactive,inactive,inactive,inactive,–,inactive,inactive
CCCC(C)(COC(N)=O)COC(=O)NC(C)C (centres undefined),inactive,inactive,inactive,inactive,inactive,inactive,inactive,inactive,inactive,inactive
O=C(Cc1ccccc1)OCCc1ccccc1,inactive,inactive,inactive,inactive,inactive,inactive,inactive,inactive,–,inactive
C=C(Cl)Cl,inactive,inactive,inactive,inactive,inactive,inactive,inactive,inactive,inactive,inactive
O=C([O-])c1ccccn1.O=C([O-])c1ccccn1.O=C([O-])c1ccccn1.[Cr+3],inactive,inactive,inactive,inactive,inactive,inactive,inactive,inactive,inactive,–
C[C@]12CC[C@H]3[C@@H](CCC4=CC(=O)CC[C@@H]43)[C@@H]1CC[C@@H]2OC(=O)CCc1ccccc1,inactive,inactive,inactive,inactive,inactive,inactive,inactive,inactive,inactive,inactive
C[C@H]1O[C@H](OC2[C@@H](O)[C@@H](O)C(O)[C@H](O)[C@H]2O)[C@@H](N)C[C@@H]1N=C(N)C(=O)O (some centres undefined),inactive,inactive,inactive,inactive,inactive,inactive,inactive,inactive,inactive,–
CCCCCCCCP(=O)(O)O,inactive,inactive,inactive,inactive,inactive,inactive,inactive,inactive,inactive,inactive
CC(C)CCON=O,inactive,inactive,inactive,inactive,inactive,inactive,inactive,–,inactive,–
COc1cc(CC(C)N)c(OC)cc1Br (centres undefined),inactive,inactive,inactive,inactive,inactive,inactive,inactive,inactive,–,inactive
O=[N+]([O-])O[C@H]1CO[C@H]2[C@@H]1OC[C@H]2O[N+](=O)[O-],inactive,inactive,inactive,inactive,inactive,inactive,inactive,inactive,inactive,inactive
CN[C@@H](C)[C@H](O)c1ccccc1,inactive,inactive,inactive,inactive,inactive,inactive,inactive,inactive,inactive,–
Cc1ccccc1,inactive,inactive,inactive,inactive,inactive,inactive,–,–,–,–
OCC1CO1 (centres undefined),inactive,inactive,inactive,inactive,inactive,inactive,inactive,inactive,–,inactive
O=C(NCNC(=O)NC1C(=O)NC(=O)N1CO)NC1C(=O)NC(=O)N1CO (centres undefined),inactive,inactive,inactive,inactive,inactive,inactive,inactive,inactive,inactive,–
CN1CC[C@]23c4c5ccc(O)c4O[C@H]2[C@@H](O)CC[C@H]3[C@H]1C5,inactive,inactive,inactive,inactive,inactive,inactive,inactive,inactive,–,inactive
COc1ccc2c(c1OC)C(=O)O[C@H]2[C@@H]1c2cc3c(cc2CCN1C)OCO3,inactive,inactive,inactive,inactive,inactive,inactive,inactive,inactive,inactive,–
C[N+](C)(C)CC1CO1 (centres undefined),inactive,inactive,inactive,inactive,inactive,inactive,inactive,inactive,–,inactive
OCCCl,inactive,inactive,inactive,inactive,inactive,inactive,inactive,inactive,inactive,inactive
Clc1ccc2ccccc2c1,inactive,inactive,inactive,inactive,inactive,inactive,inactive,inactive,inactive,inactive

Structure (SMILES),Potency [1],Potency [2],Potency [3],Potency [4],Potency [5],Potency [6],outcome [7],outcome [8],outcome [9],outcome [10]
NC(=O)CF,inactive,inactive,inactive,inactive,inactive,inactive,inactive,inactive,inactive,inactive
CC(C)OC(=O)Cc1ccccc1,inactive,inactive,inactive,inactive,inactive,inactive,inactive,inactive,inactive,inactive
CCCCCCCCCCCCCCCl,inactive,inactive,inactive,inactive,inactive,inactive,inactive,inactive,inactive,inactive
CC1(C)CC(=O)CC(C)(C)N1[O],inactive,inactive,inactive,inactive,inactive,inactive,inactive,inactive,inactive,inactive
COc1ccccc1N1CCNCC1,inactive,inactive,inactive,inactive,inactive,inactive,inactive,inactive,–,inactive
CC(O)CN1CCN(CC(=O)[O-])CCN(CC(=O)[O-])CCN(CC(=O)[O-])CC1.[Gd+3] (centres undefined),inactive,inactive,inactive,inactive,inactive,inactive,inactive,inactive,inactive,–
CCCCC(CC)CO[N+](=O)[O-] (centres undefined),inactive,inactive,inactive,inactive,inactive,inactive,inactive,inactive,inactive,inactive
CC(C)(C#N)C(C)(C)C#N,inactive,inactive,inactive,inactive,inactive,inactive,inactive,inactive,inactive,inactive
CCOC(=O)C1OC1(C)c1ccccc1 (centres undefined),inactive,inactive,inactive,inactive,inactive,inactive,inactive,–,inactive,–
CC[N+]1(C)CCCC(OC(=O)C(O)(c2ccccc2)c2ccccc2)C1 (centres undefined),inactive,inactive,inactive,inactive,inactive,inactive,inactive,inactive,inactive,–
CNC(=O)Oc1cccc(N=CN(C)C)c1,inactive,inactive,inactive,inactive,inactive,inactive,inactive,inactive,inactive,inactive
CCCCOC(=O)CCC(=O)OCCCC,inactive,inactive,inactive,inactive,inactive,inactive,inactive,–,–,inactive
COC1=CC(=O)O[C@@H](/C=C/c2ccc3c(c2)OCO3)C1,inactive,inactive,inactive,inactive,inactive,–,inactive,–,inactive,–
O=C(O)C(Cl)(Cl)Br,inactive,inactive,inactive,inactive,inactive,–,inactive,inactive,–,–
O=C(O)C(F)(F)C(F)(F)C(F)(F)C(F)(F)C(F)(F)F,inactive,inactive,inactive,inactive,inactive,–,inactive,inactive,–,inactive
CCCC1CCCCN1 (centres undefined),inactive,inactive,inactive,inactive,–,inactive,inactive,inactive,inactive,inactive
SCc1ccccc1,inactive,inactive,inactive,inactive,inactive,–,inactive,inactive,inactive,inactive
O=C1CC[C@@]2(O)[C@H]3Cc4ccc(O)c5c4[C@@]2(CCN3CC2CC2)[C@H]1O5,inactive,inactive,inactive,inactive,inactive,–,inactive,inactive,inactive,inactive
C[N+](C)(C)CCOC(=O)C(O)(c1ccccc1)c1ccccc1,inactive,inactive,inactive,inactive,inactive,inactive,inactive,–,inactive,inactive
OC[P+](CO)(CO)CO,inactive,inactive,inactive,inactive,inactive,–,inactive,inactive,inactive,inactive
CC(C)(c1ccccc1)c1cc(-n2nc3ccccc3n2)c(O)c(C(C)(C)c2ccccc2)c1,inactive,inactive,inactive,inactive,inactive,–,inactive,inactive,inactive,inactive
C1CCNCC1,inactive,inactive,inactive,inactive,–,inactive,inactive,inactive,inactive,–
CCN(C(C)=O)c1cccc(-c2ccnc3c(C#N)cnn23)c1,inactive,inactive,inactive,inactive,inactive,–,inactive,inactive,inactive,–
C[C@H](N)[C@H](O)c1ccc(O)c(O)c1,inactive,inactive,inactive,inactive,inactive,–,inactive,inactive,inactive,inactive
C1CS1,inactive,inactive,inactive,inactive,inactive,–,inactive,inactive,inactive,–
CCCCC(CC)COC(=O)c1c(Br)c(Br)c(Br)c(Br)c1C(=O)OCC(CC)CCCC (centres undefined),inactive,inactive,inactive,inactive,inactive,–,inactive,–,inactive,inactive

# From PubChem BioAssay (Tox21)
